# PubChem BioAssay (NCATS)
# Inconclusive results are not listed. A call without a number means that no potency is given here. Activity calls are given as the source filed them. Calls come from the whole dose curve; as a rule, active = well fitted inhibition curve with a large enough effect; inconclusive = small, poorly fitted or top-dose-only effect; inactive = no such curve, though single readings can be large or run the other way.
# Tested on: Zika virus NS2B-NS3 protease (linked construct)
# Assay: Primary screen NINDS Rhodamine qHTS for Zika virus inhibitors (AID 1347160); note: nearly all actives have a fitted effect of over 55% in size
# Conditions: purified NS2B-NS3 protease, Rhodamine110 substrate fluorescence; series mostly up to 57.1 µM
# Method in brief: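 Purified linked NS2B-NS3 protease (NS2B hydrophilic domain joined to NS3 protease by flexible linker), 25 nM in 10 mM Tris-HCl pH 8.0, 0.01% Tween 20. Compounds titrated, 15 min preincubation at room temperature; 1.5 microM Rhodamine110 substrate, FITC fluorescence change over 15 min.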
row,SMILES,Potency
1,CC1(C)CC2C(C1)C1(C)CCC13OC3(CO)C2O (stereo unspecified),inactive
2,O=C(O[C@H]1[C@@H]2C=CO[C@@H](O[C@@H]3O[C@H](CO)[C@@H](O)[C@H](O)[C@H]3O)[C@@H]2[C@@]2(CO)O[C@@H]12)c1ccc(O)c(O)c1,inactive
3,NS(=O)(=O)NCCNc1nonc1C(=Nc1ccc(F)c(Br)c1)NO,inactive
4,CC1=C(CC(=O)O)c2cc(F)ccc2C1=Cc1ccc(S(C)(=O)=O)cc1,inactive
5,O=C(c1ccc(F)cc1)C1CCN(CCn2c(=O)nc3n(c2=O)CCCC3)CC1,inactive
6,CC1=C2CC3OC3(C)CCC3OC3(C)CC2OC1=O (stereo unspecified),inactive
7,CC(c1c[nH]c2ccccc12)C(O)C(=O)O (stereo unspecified),inactive
8,C[C@@H]1O[C@@H](O[C@H]2[C@H](O[C@H]3[C@H](O[C@H]4CC[C@@]5(C)C(CC[C@]6(C)C5CC=C5[C@@H]7CC(C)(C(=O)O)C[C@@H](O)[C@]7(C)CC[C@]56C)[C@@]4(C)CO)O[C@H](C(=O)O)[C@@H](O)[C@@H]3O)O[C@H](CO)[C@H](O)[C@@H]2O)[C@H](O)[C@H](O)[C@H]1O (stereo partly specified),inactive
9,COc1cc([C@@H]2Oc3c(OC)cc(CCCO)cc3[C@@H]2CO[C@@H]2O[C@H](CO)[C@@H](O)[C@H](O)[C@H]2O)ccc1O,inactive
10,Cc1c(CN(C)C(=O)/C=C/c2cnc3c(c2)CCC(=O)N3)oc2ccccc12,inactive
11,CC(=O)N[C@H]1[C@H](O[C@H]2CC[C@@]3(C)C(CC[C@]4(C)C3CC=C3C5CC(C)(C)CC[C@]5(C(=O)O)[C@H](O[C@@H]5O[C@H](CO)[C@@H](O)[C@H](O)[C@H]5O)C[C@]34C)C2(C)C)O[C@H](CO[C@@H]2OC[C@H](O)[C@H](O)[C@H]2O[C@@H]2OC[C@@H](O)[C@H](O)[C@H]2O)[C@@H](O)[C@@H]1O (stereo partly specified),inactive
12,C=CC(C)(CC/C=C(\C)CC/C=C(\C)CC(O)/C=C(\C)C(=O)O)O[C@@H]1O[C@H](CO)[C@@H](O)[C@H](O)[C@H]1O[C@@H]1O[C@H](CO)[C@@H](O)[C@H](O)[C@H]1O (stereo partly specified),inactive
13,CC(=O)O[C@@H]1[C@H]2[C@@H](OC(=O)c3ccccc3)[C@@H](C)C[C@]2(O)[C@H](OC(C)=O)[C@@]2(C)[C@@H]3CC(C)(C)C(=O)[C@]3(OC(C)=O)C[C@@]12C,inactive
14,CC1=CC(=O)C2C(C)(C)CCCC2(C)C12CCC1(COC(=O)C1)O2 (stereo unspecified),inactive
15,OC[C@H]1O[C@@H](n2cnc3c(NCc4ccc(O)cc4)ncnc32)[C@H](O)[C@@H]1O,inactive
16,C=CCc1ccc(O[C@@H]2O[C@H](CO)[C@@H](O)[C@H](O)[C@H]2O)c(OC)c1,inactive
17,CCOC(=O)[C@H](CCc1ccccc1)CC1(C(=O)N[C@H]2CCc3ccccc3N(CC(=O)O)C2=O)CCCC1,inactive
18,CC(C)c1ccc(CC(=O)N2CCC[C@@H](c3cccc(OC(C)(C)C(=O)O)c3)C2)cc1,inactive
19,CCCC(N[C@@H](C)C(=O)N1[C@H](C(=O)O)C[C@@H]2CCCC[C@@H]21)C(=O)OCC (stereo partly specified),inactive
20,COC(=O)CC[C@@H](C)[C@H]1CC[C@H]2[C@@H]3CC(=O)[C@H]4C[C@H](OC(C)=O)CC[C@]4(C)[C@H]3CC[C@]12C,inactive
21,COC1C2=C(COC2=O)C2(C)CCCC(C)(CO)C2C1OC(=O)c1ccccc1 (stereo unspecified),inactive
22,C[C@]12C=CC(=O)C=C1CC[C@@H]1[C@@H]2[C@@H](O)C[C@@]2(C)[C@H]1CC[C@]2(O)C(=O)COC(=O)CCC(=O)O,inactive
23,C[C@H]1[C@H](C)CC[C@]2(C(=O)O[C@@H]3O[C@H](CO)[C@@H](O)[C@H](O)[C@H]3O)CC[C@]3(C(=O)O)C(=CCC4[C@@]5(C)CC[C@H](O[C@@H]6O[C@H](CO)[C@@H](O)[C@H](O)[C@H]6O)C(C)(C)C5CC[C@]43C)[C@H]12 (stereo partly specified),inactive
24,CC(C)CC(=O)OC[C@H]1O[C@@](COC(=O)CC(C)C)(O[C@H]2O[C@H](CO)[C@@H](O)[C@H](O)[C@H]2O)[C@@H](OC(=O)CC(C)C)[C@@H]1OC(=O)CC(C)C,inactive
25,CN1C(=O)c2ccccc2NC(=O)[C@]12O[C@@H]2c1cccc(O)c1,inactive
26,CC(=O)OC[C@@]12[C@H](O)C[C@]3(C)C(=CCC4[C@@]5(C)CC[C@H](O[C@@H]6O[C@H](C(=O)O)[C@@H](O[C@@H]7O[C@H](CO)[C@@H](O)[C@H](O)[C@H]7O)[C@H](O)[C@H]6O[C@@H]6O[C@H](CO)[C@@H](O)[C@H](O)[C@H]6O)[C@](C)(CO)C5CC[C@]43C)[C@@H]1CC(C)(C)[C@@H](OC(C)=O)[C@@H]2O (stereo partly specified),inactive
